From PubChem
Shown is part of a subset that was picked to be rich in hits.
CBX7 AlphaScr = CBX7 chromodomain binding inhibitors, primary screen, biochemical, AlphaScreen. Chromobox protein homolog 7 (Homo sapiens), O95931. AlphaScreen His6-CBX7 / biotin-H3K27me3 peptide binding; hits give low values. normalised signal (fraction of DMSO) (test concentration not listed). 66,000 compounds, 1.1% hits. AID 1224903, 2016; in the data active = normalised signal below about 0.5
Target sequence (O95931 whole entry, looked up): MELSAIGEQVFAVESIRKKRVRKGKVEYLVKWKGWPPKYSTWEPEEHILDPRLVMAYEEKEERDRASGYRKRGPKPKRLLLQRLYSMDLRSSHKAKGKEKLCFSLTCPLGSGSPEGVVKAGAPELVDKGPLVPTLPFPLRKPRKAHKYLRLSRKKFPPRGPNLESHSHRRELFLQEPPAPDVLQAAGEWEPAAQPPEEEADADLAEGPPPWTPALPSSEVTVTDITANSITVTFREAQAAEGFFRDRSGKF
The depositor's hits bear a star.

SMILES	CBX7 AlphaScr
O=C(Nc1ccccc1Oc1ccc(Br)cc1)c1ccccc1	0.972
CC(C)(C)n1cnc2cc(NCc3cccc(Br)c3)ccc21	0.747
COc1ccccc1NC(=O)C(Cc1ccccc1)NS(=O)(=O)c1cccc2cccnc12 (stereo unspecified)	0.898
COc1ccc(CN2C(=O)c3cccnc3C2Nc2ccc(OC)c(Cl)c2)cc1 (stereo unspecified)	0.157*
CCOC(=O)c1cnc2ccc(OCC)cc2c1Nc1ccc(Cl)cc1	1.06
CCCCN(C)S(=O)(=O)c1ccc(C(=O)Nc2ccc(-c3nc4ccccc4[nH]3)cc2)cc1	0.945
CCOc1cc2c(cc1OCC)C1C(C(=O)Nc3ccccc3C)c3ccccc3C(=O)N1CC2 (stereo unspecified)	1.06
CCOC(=O)c1cnc2ccc(OCC)cc2c1N1CCN(c2ccccc2)CC1	0.736
OC1CCCc2c1[nH]c1ccc(OCc3ccccc3)cc21 (stereo unspecified)	0.426*
Cc1ccc2oc(-c3cc(N)ccc3O)nc2c1	0.784
COc1ccc(NC(=O)C(Cc2ccccc2)NS(=O)(=O)c2cccc3cccnc23)cc1 (stereo unspecified)	1.04
CC1CCCCC1NC(=O)C1c2cccn2CC(=O)N1c1ccc(Cc2ccncc2)cc1 (stereo unspecified)	0.987
Cc1ccc(C(=O)CSc2n[nH]c(-c3ccncc3)n2)cc1	0.713
CCn1cnc2cc(NCc3ccncc3)ccc21	0.964
COCc1nnc(NC(=O)c2ccc(S(=O)(=O)N3CCCCCC3)cc2)o1	0.0663*
CCOC(=O)N1CCc2c(sc(NCc3cccs3)c2C(=O)Nc2cc(OC)ccc2OC)C1	0.472*
CC(C)c1ccc(NC(=O)C(c2ccc3c(c2)OCO3)N2CCOCC2)cc1 (stereo unspecified)	0.973
O=C1CN(C(=O)COc2ccccc2)C(c2ccccc2)c2cc(F)ccc2N1 (stereo unspecified)	1.02
Cc1cc(C)cc(NC(=O)CSc2nccn2-c2cccc(C)c2)c1	0.919
COc1cccc(-c2nnc(NC(=O)c3ccc(S(=O)(=O)N(C)C)cc3)o2)c1	0.229*
CCCCN(C)S(=O)(=O)c1ccc(C(=O)Nc2ccccc2-c2nc3ccccc3o2)cc1	1.04
CCOc1ccc(C(=O)Nc2ccc(O)c(-c3nc4ccccc4o3)c2)cc1	0.967
COc1cccc(NC2c3ccccc3C(=O)N2Cc2ccccc2)c1 (stereo unspecified)	0.908
COCCN(CCOC)S(=O)(=O)c1ccc(C(=O)Nc2nnc(-c3cccc(OC)c3)o2)cc1	0.948
CCn1c(SCCOc2ccc(OC)cc2)nc2ccccc21	1.01
SMILES	CBX7 AlphaScr
CCc1ccc(NC(=O)N(C2CCCCCC2)C2CCN(C(C)=O)CC2)cc1	1
O=C(Nc1ccc(F)c(F)c1)C1CCCN(S(=O)(=O)c2cccc3cccnc23)C1 (stereo unspecified)	0.986
N#Cc1nc(COc2ccc(Cl)cc2)oc1N1CCCCC1	0.761
Cc1ccc(S(=O)(=O)Nc2nc3ccccc3nc2N2CCN(C)CC2)cc1	1
CC(C)n1cnc2cc(NCc3ccc(Cl)cc3)ccc21	0.405*
C=CCc1ccccc1OCC(O)CN1CCN(c2ccc(C)cc2)CC1 (stereo unspecified)	0.251*
COc1cc(-c2nc(-c3ccccc3)c(-c3cccs3)[nH]2)cc(OC)c1O	0.481*
O=S(=O)(Nc1nccs1)c1ccc(Nc2nnc(-c3ccc(Cl)cc3)c3ccccc23)cc1	0.23*
COc1cc(NC(=O)Cc2ccc(OC)c(OC)c2)c2ncccc2c1	1.04
COc1cccc(C2CC(=O)Nc3cc4c(cc32)OCO4)c1OC(C)C (stereo unspecified)	0.792
CCc1nnc(NC(=O)CCN2C(=O)c3ccccc3S2(=O)=O)s1	1.09
CCOC(=O)c1c(NC(=O)c2ccc(OC)cc2)sc2c1CCCC2	1.23
COc1ccccc1CNC(=O)c1nn(-c2ccccc2OC)c(=O)c2ccccc12	0.941
O=C(Nc1nc(-c2ccncc2)cs1)c1cccc(Oc2ccccc2)c1	0.915
CC1NC(=O)NC1CCCCCC(=O)OCC(=O)c1ccccc1 (stereo unspecified)	0.159*
COc1ccc(NC(=O)c2cc3c(-c4ccc(OC)c(OC)c4)nn(C)c3s2)cc1OC	0.853
COc1cccc(NC2c3ccccc3C(=O)N2c2cccnc2)c1 (stereo unspecified)	0.997
Fc1ccc(-c2cc(C(F)(F)F)n3ncnc3n2)cc1	0.474*
CCOC(=O)c1cnc2ccc(OCC)cc2c1N1CCN(c2ccccn2)CC1	0.576
Cc1ccc(Nc2ncc(C(=O)NCC3CCCO3)c3ccccc23)cc1Cl (stereo unspecified)	1.14
COc1cccc(-c2nc(SCC(=O)Nc3ccc4c(c3)OCO4)c(-c3ccccc3)[nH]2)c1	0.854
c1ccc(-c2nnc3sc(-c4cnccn4)nn23)cc1	1.04
COc1ccc(-c2noc(-c3cc(-c4ccccc4)nc4ccccc34)n2)cc1	1.24
NS(=O)(=O)c1ccc(Nc2nnc(-c3ccc(O)cc3)c3ccccc23)cc1	0.851
CCN(Cc1ccccc1)S(=O)(=O)c1ccc(C(=O)Nc2nnc(C3CC3)o2)cc1	0.71
SMILES	CBX7 AlphaScr
Cc1ccc2c(c1)NC(=O)C(CC(=O)Nc1cccc(C)c1C)O2 (stereo unspecified)	1.09
CCCc1ccc(-c2ccc(C(=O)Nc3nc4ccc(OCC)cc4s3)cc2)nc1	1.12
Cc1ccc(C(=O)CSc2nc3nc(C)cc(C)c3c(=O)[nH]2)cc1	1.05
COCCN(CCOC)S(=O)(=O)c1ccc(C(=O)Nc2nnc(-c3ccc(F)cc3)o2)cc1	0.0251*
O=C(Nc1ccc2c(c1)OCCO2)C1CCCN(C(=O)c2cnn(-c3ccccc3)c2-n2cccc2)C1 (stereo unspecified)	0.931
CCn1cnc2cc(NCc3cccc(Br)c3)ccc21	0.447*
CCCC(=O)N1CC(=O)Nc2ccc(Cl)cc2C1c1ccc(F)cc1 (stereo unspecified)	0.886
CCc1nnc(NC(=O)CCCOc2ccc(OC)cc2)s1	1.06
CCOc1ccc(CCNCc2c(C)[nH]c(C)c2C(=O)O)cc1	1.03
Cc1cccc(OCCn2c(C)nc3ccccc32)c1	1.15
CCOC(=O)c1cnc2ccc(OCC)cc2c1Nc1ccc(OCC)cc1	1.09
Cc1ccccc1N1C(=O)c2ccccc2C1Nc1ccc(Br)cc1F (stereo unspecified)	0.968
CCOC(=O)c1cnc2ccc(OC)cc2c1Nc1ccc(C)cc1	0.989
CCOc1ccccc1NC(=O)c1cn(CC)c2nc(C)ccc2c1=O	0.962
COc1ccc(-n2c(C)nc3cc(C(=O)NCc4ccccn4)ccc32)cc1	0.898
Cc1ccccc1Nc1c(-c2ccccn2)nc2ccccn12	0.127*
CCOc1ccccc1NC(=O)CSc1nccn1-c1cc(C)cc(C)c1	0.63
COc1cccc(CNc2ccc3c(c2)nc(C)n3C)c1	1.02
CCc1ccc2oc(-c3ccc(NC(=O)c4ccccc4)cc3)nc2c1	0.849
O=[N+]([O-])c1ccc(-c2nc(-c3ccccc3)c(-c3ccc(F)cc3)[nH]2)cc1	0.662
CCCN1C(=O)C(O)(CC(=O)c2ccc(C(C)C)cc2)c2cc(Br)ccc21 (stereo unspecified)	0.136*
CCOC(=O)N1CCc2c(sc(NCc3ccncc3)c2C(=O)Nc2cc(OC)ccc2OC)C1	0.716
CCC1=Nc2cc(C(=O)NCCOC)ccc2Sc2ccc(C)cc21	0.909
Cc1ccc(S(=O)(=O)Nc2cccc3cccnc23)cc1	0.0846*
COCCN(CCOC)S(=O)(=O)c1ccc(C(=O)Nc2nnc(-c3ccc(OC)cc3)o2)cc1	0.794
CCOc1ccccc1NC(=O)CSc1nccn1-c1ccc(Cl)cc1	0.314*
COc1ccc(CCN2C(=O)CCC2(C)C(=O)NC2CCCC(C)C2C)cc1OC (stereo unspecified)	0.895
Cc1nc2c(-c3ccccc3)c(C)nn2c(C)c1CCC(=O)NCCC(C)C	1.16
